# From PubChem
# A selection: hits, their analogues and other compounds. The true share with any hit is near 3.7%.
# ATXN viability: Viability Counterscreen for Primary qHTS for Inhibitors of ATXN expression. hit rate 0.49% among 400,000. Potency, µM (doses to about 56.7 µM), actives largely listed as cytotoxic. S2 cells (HEK-293 line with an ATXN2-luciferase reporter) viability, CellTiter-Fluor protease fluorescence, 24 h; also: nearly all actives have a fitted effect of over 40% in size
# GLP1R inv ag: qHTS of GLP-1 Receptor Inverse Agonists (Inhibition Mode); hit rate 1.6% among 410,000; Potency, µM (top dose mostly 38.3 µM), inactives show at the highest dose activity change, negative = inhibition, usual class: inhibitors; Glucagon-like peptide 1 receptor (Homo sapiens), P43220; HEK293 GLP-1R CRE-luciferase, luminescence, 24 h; GLP-1R form is constitutively active; also: % is scaled to controls: 0 for no effect and ±100 for the full control effect; nearly all actives have a fitted effect of over 55% in size
# Target sequence (P43220 whole entry, looked up): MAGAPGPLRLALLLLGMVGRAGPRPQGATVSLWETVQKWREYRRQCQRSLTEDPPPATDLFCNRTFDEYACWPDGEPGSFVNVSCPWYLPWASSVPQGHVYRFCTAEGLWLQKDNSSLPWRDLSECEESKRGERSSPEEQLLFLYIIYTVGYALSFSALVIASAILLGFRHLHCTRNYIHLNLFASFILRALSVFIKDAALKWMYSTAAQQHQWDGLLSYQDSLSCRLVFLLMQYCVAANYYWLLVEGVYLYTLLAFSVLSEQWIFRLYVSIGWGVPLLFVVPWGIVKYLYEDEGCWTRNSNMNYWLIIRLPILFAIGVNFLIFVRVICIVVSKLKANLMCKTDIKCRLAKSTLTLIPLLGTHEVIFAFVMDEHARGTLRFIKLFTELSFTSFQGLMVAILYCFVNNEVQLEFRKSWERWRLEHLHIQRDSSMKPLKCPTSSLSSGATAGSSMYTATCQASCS
#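 Cells are plated, allowed 12 hours at 37 deg C, then treated with compounds for 24 hr before luciferase detection reagent is added and luminescence is read after 12 min at room temperature. The HEK293 line carries constitutively active GLP-1R with a cAMP-responsive reporter.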
# TGFb SMAD3 inh: qHTS for Inhibitors of TGF-b | hit rate 1.2% among 410,000 | AID 588855, 2011 | Potency, µM (series often up to 46.1 µM), for inactives: top-dose activity, negative = inhibition, actives largely listed as inhibitors | HepG2 CAGA-GFP TGF-b/SMAD3 reporter, GFP fluorescence, 18 h; TGF-beta stimulated, 500 pg/mL final; also: % is scaled to controls: 0 for no effect and ±100 for the full control effect; nearly all actives have a fitted effect of over 65% in size
#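 Inhibition was scored as loss of TGF-beta-induced (500 pg/mL final, 18 hours, 37 degrees C) GFP in HEPG2 cells carrying a CAGA-GFP reporter, in DMEM with 1% FBS. Well GFP was summed per cell; Activity was normalised to unstimulated and stimulated DMSO wells, then concentration-response fitting.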
# GLP-1R agonist: qHTS of GLP-1 Receptor Agonists | AID 624172, 2012 | Glucagon-like peptide 1 receptor (Homo sapiens), P43220 | HEK293 GLP-1R CRE-luciferase, luminescence, 4-6 h; cells express a hypersensitive GLP-1R form | Potency, µM (series often up to 45.6 µM), for the others: at the highest dose activation, actives largely listed as activators | hit rate 0.007% among 380,000; also: % of control where 0% means no effect
# HepG2 viability: qHTS for Inhibitors of TGF-b: Cytotox Counterscreen; hit rate 0.76% among 410,000; HepG2 CAGA-GFP viability, ATP luminescence, 18 h; Potency, µM (top dose mostly 46.1 µM), for inactives: at the highest dose activity change, negative = cytotoxicity, most hits filed as cytotoxic
#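 HepG2 CAGA-GFP cells (1000/well, DMEM with 1% FBS) received compound, then TGF-beta at 500 pg/mL final, and were incubated 18 hours at 37 degrees C. Viability was read by CellTiter-Glo luminescence. Media-only wells were set as complete cell-killing and DMSO as no toxicity.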
# ATXN2 expr inh: Primary qHTS for Inhibitors of ATXN expression. HEK-293 ATXN2-luciferase reporter, luminescence, 24 h. Potency, µM (highest dose often 57 µM), inactives show top-dose activity change, negative = inhibition, hits mostly inhibitors. hit rate 0.72% among 360,000; also: % is scaled to controls: 0 for no effect and ±100 for the full control effect; nearly all actives have a fitted effect of over 55% in size
#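 ATXN2-luciferase reporter cells (luciferase flanked by upstream and downstream ATXN2 gene portions) were treated 24 h at 37 °C with compounds at up to 57 uM. SteadyGlo luminescence gave expression; GF-AFC fluorescence gave viability.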
# * = called active by the depositor; i = inactive; ? = inconclusive; · = no result given. Calls follow the shape of the dose curve; as a rule, active = well fitted curve in the direction sought with a large enough effect; inconclusive = small, poorly fitted or top-dose-only effect, or another doubt; inactive = no such curve, though single readings can be large; an effect the other way counts as inactive or inconclusive. Potency is read from the fitted curve at half-maximal effect.
SMILES,ATXN viability,GLP1R inv ag,TGFb SMAD3 inh,GLP-1R agonist,HepG2 viability,ATXN2 expr inh
CN1CCN(C(=O)c2ccc3c(c2)N(Cc2ccc(Cl)cc2)C(=O)c2ccccc2S3(=O)=O)CC1,i,3.1%,?,0.2%,-36.0%,-13.8%
O=C1Cc2cc(CCN3CCN(c4nsc5ccccc45)CC3)c(Cl)cc2N1,35.5µM*,·,·,-15.1%,·,?
COc1ccc(NC(=O)c2oc3ccc(S(=O)(=O)N4CCC5(CC4)OCCO5)cc3c2C)cc1Cl,·,8.2%,-25.5%,·,-11.5%,·
CCOCCCNC(=O)c1cc(Sc2ccc(C)cc2)nc2ccccc12,i,10µM*,46.0%,8.9%,9.7%,-10.6%
C=C1CCN([C@@H](CC(C)C)C(=O)NCc2ccc(Cl)cc2)S(=O)(=O)c2ccccc21,i,?,-21.6%,12.3%,-16.1%,6.3%
CC(C)(C(=O)NCC(F)(F)C(F)(F)F)C(=O)N[C@@H]1C(=O)Nc2ccccc2-c2ccccc21,·,·,·,·,·,-12.3%
O=C(C[n+]1cccc(I)c1)c1ccc(F)cc1,·,·,17.2%,·,-5.3%,·
CCCCC(=O)N(C)c1c(CC)nc2c(OCc3ccc(C(F)(F)F)cc3)cccn12,?,11.2µM*,?,-3.8%,-38.7%,?
Cc1ccc(CNC(=O)c2ccc3c(c2)N(Cc2cccc(C)c2)C(=O)CS3)cc1,i,?,0.0%,-0.3%,-21.5%,-1.6%
Cc1ccc(CCNC(=O)C2CCCN(S(=O)(=O)c3ccc4c(c3)oc(=O)n4C)C2)cc1 (stereo not drawn),i,1.6%,-9.4%,0.2%,0.7%,6.7%
O=C(Cn1cnc2onc(-c3ccc(F)cc3)c2c1=O)Nc1cccc(C(F)(F)F)c1,i,?,?,-5.6%,-95.4%,-4.8%
CN(C)S(=O)(=O)c1ccc(C(=O)NCCN2C(=O)S/C(=C\c3cccnc3)C2=O)cc1,?,-1.6%,10.4%,-0.5%,-42.2%,0.3%
CC1(C)CN(c2ccccc2)N(C(=O)c2ccc(C#N)cc2)C1=O,i,3.16µM*,-0.4%,-3.0%,-0.6%,-21.0%
O=C(Nc1cc(-c2ccc(F)c(F)c2)no1)c1ccccc1F,?,7.9%,17.4%,·,-8.8%,7.0%
CCOC(=O)c1c(C)[nH]c(C)c1S(=O)(=O)N(C)CC(=O)Nc1ccc(C)cc1Br,i,-21.7%,-29.3%,·,-31.3%,-16.1%
O=C(NCCc1nnc2n1CCN(Cc1ccsc1)CC2)c1ccc(F)cc1,i,·,·,·,·,·
Cc1oc(-c2ccccc2NC(=O)c2ccccc2)nc1CNC(=O)c1cccc(-n2cccn2)c1,i,·,·,·,·,·
Cc1ccc(C(=O)N/N=C/c2ccc(-c3cccc(Cl)c3)o2)cn1,i,7.94µM*,?,-3.7%,-12.2%,-29.6%
COC(=O)c1cc(=O)n(-c2ccccc2)c(=Nc2ccccc2)s1,?,?,17.8µM*,-3.9%,-60.4%,?
Cc1ccc(-c2nnc(Nc3ccc(O)cc3)c3ccccc23)cc1S(=O)(=O)N1CCN(C)CC1,?,-2.1%,10µM*,·,-21.3%,?
Cc1csc(N/N=C/c2ccccc2F)n1,i,11.8%,-4.6%,14.7%,-2.0%,44.1%
COc1cccc(-c2nn(C)c3sc(C(=O)NCCCN(C)Cc4ccccc4)cc23)c1,?,5.62µM*,-10.6%,0.2%,-21.6%,28.2µM*
CC(C)c1ccc(NC(=O)c2ccc(F)c(S(=O)(=O)N3CCc4ccccc4C3)c2)cc1,·,-17.9%,-37.8%,·,-15.9%,·
